Compound activity from PubChem.
Shown are actives, neighbours in structure and some others; about 6.1% of the full set was active somewhere.
ATXN2 expr inh: reduces ATXN2 reporter expression in HEK-293 cells; HEK-293 ATXN2-luciferase reporter, luminescence, 24 h; Potency, µM (doses to about 57 µM), for inactives: top-dose activity change, negative = inhibition, hits mostly inhibitors; 360,000 tested, 0.72% active; AID 1745845; further: on the % scale 0 is the no-effect control and ±100 the full control effect; nearly all actives have a fitted effect of over 55% in size
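qHTS (up to 57 uM final) was run with 24 h compound exposure of reporter cells at 37 °C. Each well was multiplexed: SteadyGlo luminescence measured ATXN2-luciferase expression after a fluorogenic Gly-Phe-AFC viability readout (25 uM final).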
S2 tox: reduces viability in counter-screen for ATXN expression inhibitors. S2 cells (HEK-293 line with an ATXN2-luciferase reporter) viability, CellTiter-Fluor protease fluorescence, 24 h. Potency, µM (titrated, usually from 56.7 µM), actives largely listed as cytotoxic. 400,000 tested, 0.49% active; further: nearly all actives have a fitted effect of over 40% in size
Gal4-VP16 FLuc: Gal4-VP16 reporter inhibition counter-screen; Drosophila S2 Gal4-VP16 UAS-luciferase, luminescence, 20 h; Potency, µM (doses to about 53.6 µM), for the others: top-dose activity, negative = inhibition, usual class: inhibitors; 310,000 tested, 3.5% active; AID 2546;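 further: Gal4-VP16 expression switched on by copper sulfate through the metallothionein promoter; on the % scale 0 is the no-effect control and ±100 the full control effect; nearly all actives have a fitted effect of over 50% in size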
HepG2 tox: counter-screen for TGF-b inhibitors: cytotoxicity in HepG2 cells | HepG2 CAGA-GFP viability, ATP luminescence, 18 h | Potency, µM (titrated, usually from 46.1 µM), inactives show at the top dose activity change, negative = cytotoxicity, usual class: cytotoxic | 410,000 tested, 0.76% active
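HepG2 CAGA-GFP cells (1000/well, DMEM with 1% FBS) received compound, then TGF-beta at 500 pg/mL final, and were incubated 18 hours at 37 degrees C. Viability was read by CellTiter-Glo luminescence. Media-only wells were set as complete cell-killing and DMSO as no toxicity.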
RORg inh: blocks mouse ROR gamma transcriptional activity; AID 2551; P51450; Potency, µM (highest dose often 53.6 µM), without a hit: at the top dose activity change, negative = inhibition, hits mostly inhibitors; 310,000 tested, 5.4% active; Drosophila S2 Gal4-RORgamma UAS-luciferase reporter, 20 h; further: on the % scale 0 is the no-effect control and ±100 the full control effect; nearly all actives have a fitted effect of over 60% in size
Target sequence (P51450 whole entry, looked up, the tested form may be a part): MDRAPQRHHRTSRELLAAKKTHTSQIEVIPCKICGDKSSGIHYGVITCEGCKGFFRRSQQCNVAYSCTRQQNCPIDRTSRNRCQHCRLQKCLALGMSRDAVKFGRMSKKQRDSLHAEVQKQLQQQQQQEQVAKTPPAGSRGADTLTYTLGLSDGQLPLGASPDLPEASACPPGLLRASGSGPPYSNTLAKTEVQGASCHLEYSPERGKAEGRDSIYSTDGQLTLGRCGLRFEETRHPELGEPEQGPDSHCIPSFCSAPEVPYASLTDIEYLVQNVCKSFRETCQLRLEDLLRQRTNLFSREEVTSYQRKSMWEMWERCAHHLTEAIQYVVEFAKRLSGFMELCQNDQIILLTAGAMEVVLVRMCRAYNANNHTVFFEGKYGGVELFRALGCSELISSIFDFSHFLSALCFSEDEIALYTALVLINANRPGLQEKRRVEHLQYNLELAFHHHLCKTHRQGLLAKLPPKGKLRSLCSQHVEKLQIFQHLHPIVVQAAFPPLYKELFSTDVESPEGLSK
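Luciferase reporter read in Schneider cells carrying Gal4-RORγ (mouse) and UAS-Photinus luciferase; cells given compound 1 h before 700 uM copper sulfate induction, then incubated 20 h at ambient temperature.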
TGFb SMAD3 inh: inhibitors of TGF-b signaling; HepG2 CAGA-GFP TGF-b/SMAD3 reporter, GFP fluorescence, 18 h; TGF-beta stimulated, 500 pg/mL final; Potency, µM (doses to about 46.1 µM), without a hit: top-dose activity, negative = inhibition, most hits filed as inhibitors; 410,000 tested, 1.2% active; AID 588855; further: on the % scale 0 is the no-effect control and ±100 the full control effect; nearly all actives have a fitted effect of over 65% in size
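Smad-responsive CAGA-GFP expression was quantified in HEPG2 cells exposed to compounds and 500 pg/mL final TGF-beta for 18 h at 37 degrees C; unstimulated wells defined full inhibition.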
Numbers without * were called inactive; i = inactive; u = inconclusive; x = no result given; ! = not confirmed by another sample. The call rests on the fitted dose curve; in most records, active means well fitted curve in the direction sought with a large enough effect; inconclusive means small, poorly fitted or top-dose-only effect, or another doubt; inactive means no such curve, though single readings can be large; an effect the other way counts as inactive or inconclusive. Potency means the concentration at half of the fitted maximal effect.

SMILES	ATXN2 expr inh	S2 tox	Gal4-VP16 FLuc	HepG2 tox	RORg inh	TGFb SMAD3 inh
C=C1C(=O)[C@]23C[C@H]1CCC2[C@@]1(C)C(C[C@@H]3O)[C@](C)(C(=O)O)C[C@H](O)[C@@H]1O (some centres not stated)	2.6%	i	x	-1.6%	x	-3.8%
Cc1nc2cccnc2n1C1CCN(S(C)(=O)=O)CC1	-8.4%	i	x	2.0%	x	u
CCN(CC)CCOC(=O)/C=C/c1ccccc1	x	i	-1.1%	-17.8%	0.7%	-15.0%
COc1ccc(NC(=S)Nc2cnc3ccccc3c2)c(OC)c1	x	i	-8.2%	-2.6%	11.2µM*	-0.7%
O=C(NC(=S)Nc1cc([N+](=O)[O-])ccc1O)c1cccnc1	x	i	12.6µM*	-19.6%	2µM*	-29.8%
Cc1ncc2c(c1CNS(=O)(=O)c1cccs1)CCN(C(=O)/C=C/c1cc(F)cc(F)c1)C2	x	i	x	x	x	x
C[C@@]12CCC=C[C@H]1[C@H](c1ccc3ccccc3c1Br)N(Cc1ccccc1)C2=O	u	35.5µM*	9.3%	-35.3%	2.9%	u
CC(=O)c1ccc(NC(=O)CSc2nc(=O)n(Cc3ccncc3)c3c2CCC3)cc1	8.9%	i	x	-2.2%	x	-5.2%
C=CCN(C)CC/C=C1\c2ccccc2CSc2ccccc21	-14.5%	i	-2.0%	-40.6%	-49.0%	-16.0%
O=C1c2[nH]nc(-c3ccc(Br)cc3)c2C(c2cccc(O)c2)N1c1ccc(Cl)cc1 (configuration not stated)	u	x	x	14.1µM*	x	7.08µM*
O=c1[nH]nc(-c2ccccc2)c2ccccc12	14.1%	i	-4.5%	-10.6%	17.4%	-20.8%
CCCN1C(=O)/C(=C/c2ccc(C)s2)NC1=S	0.9%	i	10µM*	-13.2%	5.62µM*	-10.2%
CCCOc1cccc(-c2cc(-c3n[nH]c(=S)n3CC)c3ccccc3n2)c1	8.1%	i	-20.1%	-40.0%	1.26µM*	u
O=C(Cn1sc2ccccc2c1=O)NC12CC3CC(CC(C3)C1)C2	-32.6%	u	0.501µM*	5.62µM*	3.55µM*	u
CCc1nnc(NC(=O)CSc2nccn2-c2cc(C)cc(C)c2)s1	-22.2%	i	u	-13.1%	17.8µM*	-6.6%
CCOc1ccc(C(=O)NC(=S)Nc2cccnc2)cc1[N+](=O)[O-]	16.8%	i	-7.0%	-3.6%	14.1µM*	-23.4%
Cc1cc(C)n2nc(SCC(=O)Nc3ccccc3)nc2n1	-0.9%	i	9.3%	-4.7%	13.9%	-4.4%
Cc1ccc(N2CCN(C(=O)C3CCN(S(=O)(=O)c4ccc5c(c4)oc(=O)n5C)CC3)CC2C)cc1 (configuration not stated)	-13.5%	i	x	-14.0%	x	-6.3%
O=Nc1c(-c2ccccc2)[nH]n(-c2ccccc2)c1=O	u	i	15.8µM*	-25.1%	u	-18.6%
Cc1ccc(C(=O)N/C(=C\c2ccc(-c3cccc([N+](=O)[O-])c3)o2)C(=O)NCCCN(C)C)cc1	u	u	-23.0%	-71.3%	-6.6%	u
CC1CCCCN1c1cc2c(cc1F)c(=O)c(S(=O)(=O)c1ccccc1)cn2Cc1ccccc1 (configuration not stated)	x	x	x	-6.6%	x	-15.8%
CO[C@@]12[C@H](COC(N)=O)C3=C(C(=O)C(C)=C(N)C3=O)N1C[C@@H]1N[C@@H]12	1.72µM*!	u	x	0.3%	x	-3.9%
Cc1cccc(NC(=S)N2N=CCC2c2ccccc2)c1 (configuration not stated)	44.6%	i	u	3.4%	0.0%	-14.3%
CSc1ccccc1NC(=S)N/N=C/c1cccn1Cc1cccc(C)c1	x	i	5.01µM*	10.3%	0.891µM*	14.7%
COc1cccc(C(=O)/C=C/Nc2ccc(NC(C)=O)cc2)c1	44.5%	i	5.2%	-4.3%	u	1.1%
SMILES	ATXN2 expr inh	S2 tox	Gal4-VP16 FLuc	HepG2 tox	RORg inh	TGFb SMAD3 inh
Nc1ccc(Cc2nc3c(ccc4ccccc43)[nH]2)cc1	2.2%	u	-0.8%	0.0%	u	u
Cc1ccccc1NC(=O)c1ccc2nc(Cc3ccccc3)oc2c1	u	u	x	-22.2%	x	3.8%
CCN(CC)S(=O)(=O)c1ccc(C(=O)NC(=S)N(CCO)Cc2ccccc2)cc1	-0.8%	i	3.16µM*	6.7%	1.12µM*	2.9%
Cc1ccccc1Cn1nnc2c1C(=O)c1ccccc1C2=O	-16.6%	i	x	-88.3%	x	3.55µM*
COc1ccccc1NS(=O)(=O)c1cccc(-n2c(O)c(C=Nc3ccccc3C(=O)O)c3ccccc3c2=O)c1	-19.2%	20µM*	13.1%	-20.3%	43.6%	u
COC(=O)[C@@H]1CCCN1C(=O)c1c(OC)cc(=O)n2c1CCN(Cc1ccc3c(c1)CCO3)CC2	x	i	x	x	x	x
COc1ccc(-n2c(COc3ccccc3)n[nH]c2=S)cc1	3.8%	i	-11.4%	1.1%	7.08µM*	15.2%
C[n+]1c(/C=C/c2ccnc3ccccc23)cc(/C=C/c2ccnc3ccccc23)c2ccccc21	x	x	x	-46.9%	x	u
COc1cccc(OC)c1C(=O)N1CCN(S(=O)(=O)c2ccccc2)CC1	-3.2%	i	-2.1%	5.4%	-5.5%	-15.7%
O=C1C2C3C=CC(C3)C2C(=O)N1/N=C/c1cn(Cc2ccccc2)c2ccccc12 (configuration not stated)	-23.2%	i	8.8%	-6.5%	u	4.47µM*
S=c1[nH]nc(COc2ccccc2)n1/N=C/c1ccccn1	5.1%	i	-13.6%	-0.1%	u	10.0%
COc1ccccc1C(=O)NC(=S)Nc1ccccc1N1CCCC1	x	x	u	x	10µM*	x
CCC(C)C(=O)Nc1nc(C)c(-c2csc(Nc3ccc(Cl)cc3)n2)s1 (configuration not stated)	-36.5%	i	10µM*	-7.6%	-44.1%	u
Cc1ccc2c(C(=O)CNC3=NCCS3)c(C)[nH]c2c1	x	x	x	-14.0%	x	0.4%
N#CC(C(=S)Nc1ccccc1)c1nc2ccccc2[nH]1 (configuration not stated)	x	u	2.51µM*	-22.5%	1.12µM*	u
COc1cccc2sc(Nc3nc4ccc(NC(C)=O)cc4s3)nc12	-36.8%	i	-12.3%	-34.9%	13.7%	u
CC(=O)NC(=S)Nc1ccccc1F	x	i	u	4.1%	u	-1.0%
COc1cccc(C(=O)NC(=S)Nc2ccc(N(C)C)cc2)c1	47.9%	i	u	-34.7%	3.55µM*	-42.1%
